In general, AC50 refers to the concentration at which the activity in the assay is half-maximal.

We go through 15 molecules from PubChem BioAssay (EPA / NIEHS).

“And” between values parts separate entries of the source, which are not always exact repeats. Equal values may be shown once. Results filed as inconclusive are left out. The source made the active and inactive calls. How the source made its calls, unless noted: active means hit-call score of the fitted dose curve at least 0.9, where 1 is the maximum; inconclusive means response in the unintended direction; inactive means score below 0.9.

The target of assay [1] is rat CYP1A2, Cyp1a2 (gene 24297) (UniProt P04799). Description: NVS_ADME_rCYP1A2: NovaScreen (NVS) CYP450-related Enzyme Activity (ADME) Assay for rat CYP1A2 (AID 2283115). In a few lines: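 Primary testing ran in duplicate at 10 uM, with actives re-tested across concentration series. Fluorescence intensity from substrate turnover by recombinant protein, measured 1 hour post-dosing, with signal loss scored against acetonitrile vehicle.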

The target in assay [2] is Cytochrome P450 2C19 (Homo sapiens) (UniProt P33261). Description: NVS_ADME_hCYP2C19: NovaScreen (NVS) CYP450-related Enzyme Activity (ADME) Assay for human CYP2C19 (AID 2283113).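 On AC50: potency for inhibition seen as loss of fluorescent signal.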 A digest of the protocol: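 Recombinant insect-cell-expressed enzyme, fluorescent substrate, 1 h after chemical addition, fluorescence intensity. Baseline = acetonitrile vehicle; activity scored as signal loss. Primary HTS single concentration 10 uM, duplicate; actives retested in concentration series.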

Assay [3] deals with human Beta-secretase (BACE), BACE1 (gene 23621) (UniProt P56817). Description: NVS_ENZ_hBACE: NovaScreen (NVS) Enzymatic Assay for human Beta-secretase (BACE) (AID 2283140).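 Further: hits are inhibitors that reduce fluorescent substrate signal versus DMSO.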 A digest of the protocol: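 Enzyme from SF9 cells was incubated 1 hour with compound and fluorogenic substrate, activity read by fluorescence. Single-concentration duplicates at 25 uM preceded concentration-response follow-up; fitting relative to DMSO baseline.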
Chain of human Beta-secretase (BACE), BACE1 (gene 23621) (P56817 whole entry, looked up): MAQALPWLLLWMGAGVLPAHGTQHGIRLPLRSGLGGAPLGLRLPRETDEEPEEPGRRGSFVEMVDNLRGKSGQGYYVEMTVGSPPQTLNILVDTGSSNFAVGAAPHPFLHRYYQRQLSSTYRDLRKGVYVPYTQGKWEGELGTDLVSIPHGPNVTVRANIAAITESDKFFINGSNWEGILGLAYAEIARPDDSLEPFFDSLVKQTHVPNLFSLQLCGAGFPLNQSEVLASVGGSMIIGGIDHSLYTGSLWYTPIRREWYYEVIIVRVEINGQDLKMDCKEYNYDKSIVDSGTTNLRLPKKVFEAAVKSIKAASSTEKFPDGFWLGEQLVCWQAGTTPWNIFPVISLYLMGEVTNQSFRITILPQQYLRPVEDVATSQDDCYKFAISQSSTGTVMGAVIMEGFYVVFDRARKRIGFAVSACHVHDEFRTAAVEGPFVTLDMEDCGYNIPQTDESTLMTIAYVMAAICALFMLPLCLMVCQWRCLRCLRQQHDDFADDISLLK

The target in assay [4] is rat CYP2A1, Cyp2a1 (gene 24894) (UniProt P11711). Description: NVS_ADME_rCYP2A1: NovaScreen (NVS) CYP450-related Enzyme Activity (ADME) Assay for rat CYP2A1 (AID 2283114; active means hit-call score of the fitted dose curve at least 0.9, where 1 is the maximum; inactive means score below 0.9). A digest of the protocol: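 Cell-free fluorescence enzyme-activity read on recombinant rat CYP2A1, taken 0.75 h post-dosing. Compounds were screened in duplicate at 10 uM, then hits tested in concentration series (max 20 uM); inhibition scored relative to acetonitrile baseline.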
Chain of rat CYP2A1, Cyp2a1 (gene 24894) (P11711 whole entry, looked up): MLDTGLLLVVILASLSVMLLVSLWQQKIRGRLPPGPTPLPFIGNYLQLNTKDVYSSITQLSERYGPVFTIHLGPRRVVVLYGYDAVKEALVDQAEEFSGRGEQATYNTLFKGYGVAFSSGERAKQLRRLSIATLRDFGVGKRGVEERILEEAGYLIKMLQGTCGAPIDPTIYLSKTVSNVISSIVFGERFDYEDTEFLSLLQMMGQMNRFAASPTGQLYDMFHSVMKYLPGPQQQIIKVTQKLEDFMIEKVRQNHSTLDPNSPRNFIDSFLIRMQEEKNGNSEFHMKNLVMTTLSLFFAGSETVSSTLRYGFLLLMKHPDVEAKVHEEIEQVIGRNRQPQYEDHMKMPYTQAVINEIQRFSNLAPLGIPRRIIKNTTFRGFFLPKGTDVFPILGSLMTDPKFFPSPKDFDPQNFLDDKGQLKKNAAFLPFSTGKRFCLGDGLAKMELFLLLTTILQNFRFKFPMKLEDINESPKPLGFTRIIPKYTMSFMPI

Another assay has as its system rat CYP3A1, gene 25642. The assay can be described thus: NVS_ADME_rCYP3A1: NovaScreen (NVS) CYP450-related Enzyme Activity (ADME) Assay for rat CYP3A1 (AID 2283126). A digest of the protocol: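 Compounds went first at 10 uM duplicate, then to series with 20 uM maximum. Fluorescence from substrate turnover by the recombinant enzyme was measured 0.5 h post-dosing, inhibition scored against acetonitrile vehicle.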

Assay [5] addresses human AMP-activated Protein Kinase, alpha 1 (AMPKa1), PRKAA1 (gene 5562) (UniProt Q13131). Description: NVS_ENZ_hAMPKa1: NovaScreen (NVS) Enzymatic Assay for human AMP-activated Protein Kinase, alpha 1 (AMPKa1) (AID 2283130). In a few lines:
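Compounds were screened in duplicate at 25 uM, and those reaching ~30% inhibition were titrated up to 50 uM. The enzyme was recombinant human AMPKα1, and kinase turnover was read by fluorescence/mobility shift 1 h post-dosing as loss of signal versus DMSO.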

Assay [6] has as its target human Acid Phosphatase 1 (ACP1), ACP1 (gene 52) (UniProt P24666). The assay can be described thus: NVS_ENZ_hACP1: NovaScreen (NVS) Enzymatic Assay for human Acid Phosphatase 1 (ACP1) (AID 2283136). A digest of the protocol:
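Cell-free fluorescence read-out of phosphatase activity, substrate and product separated by mobility shift, taken 1.5 h after compound addition; protein produced in Sf9. Single 25 uM duplicate screen, followed by concentration series for actives, scored as signal loss relative to DMSO.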

The target in assay [7] is rat CYP2A2, Cyp2a2 (gene 24895) (UniProt P15149). The assay can be described thus: NVS_ADME_rCYP2A2: NovaScreen (NVS) CYP450-related Enzyme Activity (ADME) Assay for rat CYP2A2 (AID 2283116). In a few lines: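 Compounds first tested in duplicate at 10 uM, then in singleton concentration series up to 20 uM when over threshold. Activity of the recombinant enzyme read by fluorescence at 0.2 h, normalised to acetonitrile vehicle.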

The target in assay [8] is rat CYP2C11, Cyp2c11 (gene 29277) (UniProt P08683). Description: NVS_ADME_rCYP2C11: NovaScreen (NVS) CYP450-related Enzyme Activity (ADME) Assay for rat CYP2C11 (AID 2283118). In a few lines: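 Screened first at 10 uM in duplicate, hits followed by concentration-response. Recombinant rat enzyme activity monitored by fluorescence 0.33 h post-dosing, normalised to acetonitrile negative control.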
Chain of rat CYP2C11, Cyp2c11 (gene 29277) (P08683 whole entry, looked up): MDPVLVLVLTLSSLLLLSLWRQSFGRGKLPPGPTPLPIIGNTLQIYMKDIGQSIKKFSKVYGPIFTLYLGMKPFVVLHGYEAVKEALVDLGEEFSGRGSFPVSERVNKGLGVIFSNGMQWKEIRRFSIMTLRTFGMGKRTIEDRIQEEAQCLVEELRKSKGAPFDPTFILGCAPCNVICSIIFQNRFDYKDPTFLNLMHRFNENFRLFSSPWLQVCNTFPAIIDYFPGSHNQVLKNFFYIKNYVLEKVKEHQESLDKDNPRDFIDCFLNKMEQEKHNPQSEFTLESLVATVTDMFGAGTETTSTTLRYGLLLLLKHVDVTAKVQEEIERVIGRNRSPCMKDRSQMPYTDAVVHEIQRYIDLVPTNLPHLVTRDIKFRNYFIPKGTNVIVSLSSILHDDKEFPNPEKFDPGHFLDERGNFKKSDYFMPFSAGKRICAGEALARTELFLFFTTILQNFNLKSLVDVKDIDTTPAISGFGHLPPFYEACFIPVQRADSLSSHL

The target in assay [9] is rat CYP2C13, Cyp2c13 (gene 171521) (UniProt P20814). The assay can be described thus: NVS_ADME_rCYP2C13: NovaScreen (NVS) CYP450-related Enzyme Activity (ADME) Assay for rat CYP2C13 (AID 2283121). In a few lines:
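Inhibition is read as decreased fluorescent product formation, referenced to acetonitrile vehicle. Cell-free recombinant rat Cyp2c13 reaction ran 0.75 hour; compounds first at 10 uM in duplicate, then concentration series for actives.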

In assay [10] the target is human AKT serine/threonine Kinase 1 (AKT1), AKT1 (gene 207) (UniProt P31749). The assay can be described thus: NVS_ENZ_hAKT1: NovaScreen (NVS) Enzymatic Assay for human AKT serine/threonine Kinase 1 (AKT1) (AID 2283138). A digest of the protocol: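 Screening first at 25 uM (duplicate), with threshold-passing chemicals re-tested in concentration series to a 50 uM maximum. Kinase activity read by fluorescence with mobility-shift separation of substrate and product, 1 h after dosing, DMSO baseline.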
Chain of human AKT serine/threonine Kinase 1 (AKT1), AKT1 (gene 207) (P31749 whole entry, looked up): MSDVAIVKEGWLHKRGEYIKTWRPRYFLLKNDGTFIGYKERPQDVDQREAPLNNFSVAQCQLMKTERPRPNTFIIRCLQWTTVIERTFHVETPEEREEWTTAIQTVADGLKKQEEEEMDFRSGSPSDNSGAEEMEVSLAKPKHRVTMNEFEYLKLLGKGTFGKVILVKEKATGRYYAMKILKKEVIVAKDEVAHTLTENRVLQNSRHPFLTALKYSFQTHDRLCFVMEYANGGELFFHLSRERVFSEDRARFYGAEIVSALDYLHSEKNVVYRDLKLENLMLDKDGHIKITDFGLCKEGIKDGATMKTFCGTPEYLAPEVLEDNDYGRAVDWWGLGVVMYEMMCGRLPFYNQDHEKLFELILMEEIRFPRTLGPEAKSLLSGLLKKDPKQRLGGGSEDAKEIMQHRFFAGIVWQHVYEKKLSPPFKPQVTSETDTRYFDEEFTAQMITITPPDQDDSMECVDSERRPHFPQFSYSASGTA

Assay [11] addresses human AKT serine/threonine Kinase 2 (AKT2), AKT2 (gene 208) (UniProt P31751). Description: NVS_ENZ_hAKT2: NovaScreen (NVS) Enzymatic Assay for human AKT serine/threonine Kinase 2 (AKT2) (AID 2283141). In a few lines: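 Cell-free fluorescence/electrophoretic mobility shift readout of recombinant human AKT2 activity, 1 h after chemical dosing. Duplicate primary screen at 25 uM, then singleton concentration-response up to 50 uM; loss of signal versus DMSO baseline.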

Assay [12] concerns the target human CYP2D6, CYP2D6 (gene 1565) (UniProt P10635). The assay can be described thus: NVS_ADME_hCYP2D6: NovaScreen (NVS) CYP450-related Enzyme Activity (ADME) Assay for human CYP2D6 (AID 2283107). A digest of the protocol: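 Fluorescence intensity read 1 h post-dosing; insect-cell-expressed recombinant protein with fluorogenic substrate, no cells. Activity is scored as signal loss relative to acetonitrile baseline, first at a single 10 uM concentration in duplicate, then as concentration series for confirmed actives.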

Assay [13] has as its target human Caspase 5 (CASP5), CASP5 (gene 838) (UniProt P51878). The assay can be described thus: NVS_ENZ_hCASP5: NovaScreen (NVS) Enzymatic Assay for human Caspase 5 (CASP5) (AID 2283137). In a few lines: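 Loss of fluorescent signal versus DMSO scored for E. coli-derived human CASP5 cleaving a fluorescent substrate, 2 h post-dosing; compounds first tested at 25 uM in duplicate, hits rerun in concentration series with 50 uM top concentration.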

Assay [14] deals with human CYP4F12, CYP4F12 (gene 66002) (UniProt Q9HCS2). The assay can be described thus: NVS_ADME_hCYP4F12: NovaScreen (NVS) CYP450-related Enzyme Activity (ADME) Assay for human CYP4F12 (AID 2283111). In a few lines: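 Recombinant enzyme with a fluorescent substrate, signal read at 0.5 h post-dose; activity loss analysed relative to acetonitrile. Compounds first run in duplicate at 10 uM, with follow-up concentration-response testing of actives.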
Chain of human CYP4F12, CYP4F12 (gene 66002) (Q9HCS2 whole entry, looked up): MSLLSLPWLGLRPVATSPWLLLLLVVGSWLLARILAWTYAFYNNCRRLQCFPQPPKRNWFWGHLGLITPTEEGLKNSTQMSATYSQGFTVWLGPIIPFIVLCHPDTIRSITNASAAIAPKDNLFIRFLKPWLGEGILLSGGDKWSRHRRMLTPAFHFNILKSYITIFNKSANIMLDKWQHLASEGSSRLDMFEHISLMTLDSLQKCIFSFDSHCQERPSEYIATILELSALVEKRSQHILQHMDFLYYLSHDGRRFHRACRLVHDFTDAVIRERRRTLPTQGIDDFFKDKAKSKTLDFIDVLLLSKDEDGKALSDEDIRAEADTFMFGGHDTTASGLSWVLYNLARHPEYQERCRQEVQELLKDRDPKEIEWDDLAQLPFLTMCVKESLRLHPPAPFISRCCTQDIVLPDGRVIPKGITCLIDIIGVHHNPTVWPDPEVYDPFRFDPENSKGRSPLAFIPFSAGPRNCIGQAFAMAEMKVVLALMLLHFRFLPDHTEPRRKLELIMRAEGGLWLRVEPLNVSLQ

Chain of human AMP-activated Protein Kinase, alpha 1 (AMPKa1), PRKAA1 (gene 5562) (Q13131 whole entry, looked up): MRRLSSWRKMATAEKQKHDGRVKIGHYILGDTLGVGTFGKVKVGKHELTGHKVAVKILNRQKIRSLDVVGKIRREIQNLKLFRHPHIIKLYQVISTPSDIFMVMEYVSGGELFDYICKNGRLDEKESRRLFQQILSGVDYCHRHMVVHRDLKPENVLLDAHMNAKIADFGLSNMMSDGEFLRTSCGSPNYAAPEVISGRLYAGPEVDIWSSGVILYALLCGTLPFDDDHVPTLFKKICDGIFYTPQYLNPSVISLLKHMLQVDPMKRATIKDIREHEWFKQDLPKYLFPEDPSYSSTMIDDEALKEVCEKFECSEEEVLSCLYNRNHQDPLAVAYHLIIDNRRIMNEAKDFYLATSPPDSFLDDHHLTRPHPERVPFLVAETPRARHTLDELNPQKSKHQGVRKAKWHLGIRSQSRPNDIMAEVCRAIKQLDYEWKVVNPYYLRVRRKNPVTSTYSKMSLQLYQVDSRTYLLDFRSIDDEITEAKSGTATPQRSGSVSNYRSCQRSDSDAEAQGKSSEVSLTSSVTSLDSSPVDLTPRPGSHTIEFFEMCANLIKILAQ
Chain of human Acid Phosphatase 1 (ACP1), ACP1 (gene 52) (P24666 whole entry, looked up): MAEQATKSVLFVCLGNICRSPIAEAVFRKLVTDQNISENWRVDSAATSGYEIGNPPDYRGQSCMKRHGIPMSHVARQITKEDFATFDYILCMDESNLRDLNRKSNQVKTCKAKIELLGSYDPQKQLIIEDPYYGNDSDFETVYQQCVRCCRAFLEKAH
Chain of human Caspase 5 (CASP5), CASP5 (gene 838) (P51878 whole entry, looked up): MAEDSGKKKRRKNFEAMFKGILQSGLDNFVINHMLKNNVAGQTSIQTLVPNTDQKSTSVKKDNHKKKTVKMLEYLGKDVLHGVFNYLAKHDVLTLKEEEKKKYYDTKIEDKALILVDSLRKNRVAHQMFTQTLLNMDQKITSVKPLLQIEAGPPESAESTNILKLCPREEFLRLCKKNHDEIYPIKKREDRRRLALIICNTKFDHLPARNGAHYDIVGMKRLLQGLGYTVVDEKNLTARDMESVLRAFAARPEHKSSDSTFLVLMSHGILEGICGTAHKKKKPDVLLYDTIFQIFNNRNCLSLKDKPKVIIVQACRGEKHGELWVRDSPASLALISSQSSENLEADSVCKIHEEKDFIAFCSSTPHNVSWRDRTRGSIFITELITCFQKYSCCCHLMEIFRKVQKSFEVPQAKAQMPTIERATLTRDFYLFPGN
Chain of human AKT serine/threonine Kinase 2 (AKT2), AKT2 (gene 208) (P31751 whole entry, looked up): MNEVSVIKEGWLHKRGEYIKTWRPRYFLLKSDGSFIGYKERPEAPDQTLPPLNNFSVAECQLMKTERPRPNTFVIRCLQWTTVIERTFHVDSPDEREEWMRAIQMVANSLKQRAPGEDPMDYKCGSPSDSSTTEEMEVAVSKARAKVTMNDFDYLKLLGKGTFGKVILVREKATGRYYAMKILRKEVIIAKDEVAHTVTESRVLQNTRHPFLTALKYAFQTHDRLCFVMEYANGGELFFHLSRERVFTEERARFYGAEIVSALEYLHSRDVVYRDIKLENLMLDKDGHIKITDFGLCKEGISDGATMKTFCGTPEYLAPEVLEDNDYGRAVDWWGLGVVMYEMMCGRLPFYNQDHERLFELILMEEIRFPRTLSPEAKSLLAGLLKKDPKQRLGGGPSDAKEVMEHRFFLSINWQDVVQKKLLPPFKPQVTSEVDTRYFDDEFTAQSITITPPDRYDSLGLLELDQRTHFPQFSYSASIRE
Chain of human CYP2D6, CYP2D6 (gene 1565) (P10635 whole entry, looked up): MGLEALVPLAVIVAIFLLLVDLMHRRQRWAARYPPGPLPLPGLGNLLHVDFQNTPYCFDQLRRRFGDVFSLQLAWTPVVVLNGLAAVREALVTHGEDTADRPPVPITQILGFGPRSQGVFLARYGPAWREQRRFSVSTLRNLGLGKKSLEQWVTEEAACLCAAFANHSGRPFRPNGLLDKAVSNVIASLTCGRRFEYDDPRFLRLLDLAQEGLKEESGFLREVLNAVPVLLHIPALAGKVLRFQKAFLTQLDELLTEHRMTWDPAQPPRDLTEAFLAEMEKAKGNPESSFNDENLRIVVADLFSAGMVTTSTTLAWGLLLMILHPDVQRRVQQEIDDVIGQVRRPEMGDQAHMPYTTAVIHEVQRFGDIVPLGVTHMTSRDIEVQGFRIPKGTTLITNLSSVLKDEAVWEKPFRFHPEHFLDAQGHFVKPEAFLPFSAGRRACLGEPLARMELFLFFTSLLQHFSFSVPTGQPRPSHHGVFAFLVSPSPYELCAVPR

Consider `CC(C)(c1ccccc1)c1cc(-n2nc3ccccc3n2)c(O)c(C(C)(C)c2ccccc2)c1`, for which the molecule was called inactive in [1].
Regarding `CN(C)C(=S)S`, the molecule was classed as inactive in assay [2] and in assay [3].
With `COC(=O)Nc1cccc(OC(=O)Nc2cccc(C)c2)c1`, the AC50 in assay [4] was 3.46 µM (active); in the assay with rat CYP3A1, gene 25642 it was 11.4 µM (active).
Turning to `O=[N+]([O-])c1ccc(Nc2ccccc2)cc1`, the AC50 in assay [2] is 5 µM (active).
As to `N#Cc1cccnc1`, the molecule was called inactive in [5] and in assay [6].
Take `O=C(O)COc1ccc(Cl)cc1`: the outcome in [7] was inactive.
As to `O=C(O)C1(c2ccc3c(c2)OC[C@H](Cc2ccc(-c4ccccc4)cc2)[C@H]3O)CCCC1`, the outcome in assay [5] was inactive.
On to `CC1(C)[C@H](C(=O)O[C@H](C#N)c2cccc(Oc3ccccc3)c2)[C@@H]1/C=C(\Cl)C(F)(F)F`, for which the AC50 in assay [2] is 848 nM (active) and 3.32 µM (active). Also, the outcome in assay [8] was “inactive”; in assay [9], “inactive”; in the assay with rat CYP3A1, gene 25642 it was “inactive”.
On to `COc1ccccc1N`, for which the result in assay [10] and in assay [11] was inactive.
With `CC(C=O)Cc1ccc2c(c1)OCO2` (stereo not drawn), the AC50 in [2] was 5 µM (active).
In the case of `Nc1ccc(N)cc1`, the outcome in assay [12] was inactive. Moreover, the AC50 is 5.42 µM (active) in assay [13] and 15.1 µM (active) in assay [3].
For `CNC(=O)CSP(=O)(OC)OC`, in [2], the AC50 was 2.11 µM (active).
On to `CCCCCCCCCCCCc1cccc(S(=O)(=O)O)c1`, for which the molecule was called inactive in assay [5] and in assay [6]. Besides, the AC50 was 35 µM (active) in [10] and 0.428 µM (active) in assay [3].
In the case of `CCCCCCCCCCCCOS(=O)(=O)O`, the molecule was classed as inactive in assay [5].
With `Oc1cc(Cl)c(Cl)cc1Cl`, the AC50 in [14] was 0.605 µM (active). Also, the molecule was called inactive in assay [10].
